# Data reported in ChEMBL document CHEMBL1157539, “Thousands of chemical starting points for antimalarial lead identification” (Nature, 2010).
# Columns and labels:
# Assay type in all cases: functional
# [1] = test system: Plasmodium falciparum; test: GSK_TCMDC: Inhibition of Plasmodium falciparum 3D7 in whole red blood cells, using parasite LDH activity as an index of growth. Test compounds present at 2uM
# [2] = test system: Plasmodium falciparum; test: GSK_TCMDC: Inhibition of Plasmodium falciparum Dd2 in whole red blood cells, using parasite LDH activity as an index of growth. Test compounds present at 2uM
# [3] = test system: HepG2; test: GSK_TCMDC: Percent inhibition of human HepG2 cell line. Test compounds present at 10uM.
Compound,Inhibition [1] [%],Inhibition [2] [%],Inhibition [3] [%]
CS(=O)(=O)c1ccc(-c2cncc(Cl)n2)cc1,100,95,8
O=C(Nc1cccc(-c2cccc(-c3nc4cc(F)ccc4[nH]3)c2)c1)Nc1ccc(F)c(F)c1F,100,100,83
CN1CCN(c2ccc(Nc3ncc(Cl)c(Nc4cccnc4C(N)=O)n3)cc2)CC1.Cl,95,97,99
OC(CN1CCN(C2CCCCC2)CC1)Cn1c2ccccc2c2cc(Br)ccc21 (centres undefined),97,89,14
CCCCNCc1ccc(-c2nc(CN(C(=O)Nc3cc([N+](=O)[O-])ccc3F)C3Cc4ccccc4C3)cs2)cc1.O=C(O)C(F)(F)F,87,13,15
Cc1cc(NC(=O)NCCN2CCC(NS(=O)(=O)c3ccccc3F)CC2)c2ccccc2n1,81,44,0
Cc1cc(N2CCCC2)nc(Nc2ccc(NC(=O)c3cccc(F)c3)cc2)n1,97,28,39
CC(=O)O.CC(C)c1ccc(C2CCN(CCCCNC(=O)c3ccc(NC(=O)c4ccc(C(F)(F)F)cc4)cc3)CC2)c(O)c1,99,100,47
Cc1ccc2nc(C)cc(N/N=C/c3ccccc3[N+](=O)[O-])c2c1,100,100,5
CCCNCc1ccc(-c2ccc(CN(CCOC)C(=O)c3ccccc3)cc2)nc1.O=C(O)C(F)(F)F,94,25,16
O=c1cc(NCCC(CNCCc2ccccc2)NCc2cc(Br)cc(Br)c2)[nH]c2ccccc12 (centres undefined),98,47,3
COc1ccc(CNCc2ccsc2)cc1-c1ccc(S(=O)(=O)NCCN2CCCC2)s1.O=C(O)C(F)(F)F,100,34,39
CCc1c(C)nc(-n2nc(C)cc2NC(=O)c2ccc(OC)cc2OC)[nH]c1=O,96,57,42
CC(=O)Nc1cccc(C(=O)Nc2cccc(-c3ccc(-c4nc5cccc(C)c5[nH]4)cc3)c2)c1,95,12,29
CC(C)C1=C[C@H]2C[C@]3(C4OCCO4)[C@@H]4CC[C@@H](C)[C@H]4C[C@@]2(C(=O)OCC2COCO2)[C@]13C(=O)OC(c1ccccc1)c1ccccc1 (some centres undefined),92,96,2
O=C(N[C@H]1CCN(Cc2ccc(OCCN3CCCC3)c3ccccc23)C1)c1ccc(Cl)c(Cl)c1.O=C(O)C(F)(F)F,100,51,90
O=C(/C=C/c1ccc(Cl)c(Cl)c1)NCCCCCCN1CCCN(C(=O)Nc2ccc(Cl)c(Cl)c2)CC1,100,8,25
CN1CCN(Cc2ccc(-c3ccc4c(Nc5ccc(Oc6ccccn6)cc5)ccnc4c3)o2)CC1,100,99,13
CC(C)(C)C1CCC(C(=O)c2ccc3ccccc3c2O)CC1 (centres undefined),83,63,0
COc1cccc(CCNCc2ccc(-c3cccc(CNC4CCCC4)c3)cc2)c1.O=C(O)C(F)(F)F,100,45,14
COC(=O)c1ccc(NC(=O)c2ccc(CCN3CCC(c4nc(COCC(F)(F)F)c(-c5ccc(F)cc5)o4)CC3)cc2)cc1,89,37,22
N=C(N)NC(=O)Nc1cc(Br)c(Cl)c(Br)c1,100,83,0
COc1cccc2c(NN=Cc3cccc(Cl)c3)ccnc12,100,77,19
O=C(Nc1cc(Cl)ccc1O)c1ccc(Oc2ccc(C(=O)Nc3cc(Cl)ccc3O)cc2)cc1,97,91,32
Cl.O=c1cc(NCCCNC2CCOc3c(Cl)cc(Cl)cc32)[nH]c2ccccc12 (centres undefined),100,88,0
O=C(NCCCN1CCC(Cc2ccccc2)CC1)c1cc2c(Cl)nc3ccccc3c2s1,98,40,22
Oc1ccc(CCNCc2ccc(OCc3ccccc3)c(OCc3ccccc3)c2)cc1,88,9,31
CCOc1ccc(Br)cc1/C=C/C(=O)Nc1ccc2c(c1)CN(C)CCC2.O=C(O)C(F)(F)F,97,37,18
